Measured values taken from PubChem BioAssay (EPA / NIEHS).
The source made the active and inactive calls. The calls were made as follows: active = hit-call score of the fitted dose curve at least 0.9, where 1 is the maximum; inactive = score below 0.9.

Experiments:
[1] = read-out: Monocyte Chemoattractant Protein-1 (MCP1), CCL2 (gene 6347); experiment: BSK_LPS_MCP1: BioMAP Diversity Plus: LPS Assay for Monocyte Chemoattractant Protein-1 (MCP1) Biomarker Activity (AID 2283081); details: primary human HUVEC with PBMC; actives raise or lower the signal
Outline: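 Values derive from bidirectional fitting against DMSO of ELISA-measured MCP-1 in a human primary endothelial and mononuclear cell co-culture, 24 h after chemical addition under LPS activation.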

[2] = BSK_LPS_PGE2: BioMAP Diversity Plus: LPS Assay for Prostaglandin E2 (PGE2) Biomarker Activity (AID 2283082); details: primary human HUVEC with PBMC; actives raise or lower the signal;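 as to AC50: secreted prostaglandin E2 measured by ELISA in LPS-stimulated co-culture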
Outline: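 LPS-activated HUVEC/PBMC co-culture; cmpd dosed, 24 h; PGE2 by ELISA; bidirectional fit vs DMSO; SRB (0.1%, TCA-fixed, 560 nm) in parallel plates for overt cytotox.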

[3] = read-out: Macrophage colony-stimulating factor (MCSF), CSF1 (gene 1435); experiment: BSK_LPS_MCSF: BioMAP Diversity Plus: LPS Assay for Macrophage colony-stimulating factor (MCSF) Biomarker Activity (AID 2283083); details: primary human HUVEC with PBMC; actives raise or lower the signal
Outline: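 Bidirectional fit versus DMSO of ELISA-measured M-CSF in co-cultured human umbilical vein endothelial cells and PBMC, sampled 24 h after dosing.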

[4] = read-out: Tissue Factor, F3 (gene 2152); experiment: BSK_LPS_TissueFactor: BioMAP Diversity Plus: LPS Assay for Tissue Factor Biomarker Activity (AID 2283084); details: primary human HUVEC with PBMC; actives raise or lower the signal
Outline: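 Read-out: CD142 ELISA, 24 h. System: LPS-driven human endothelial/PBMC co-culture. Analysis: up- or down-signal fitted against DMSO.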

[5] = read-out: Tumor necrosis factor (Homo sapiens) (UniProt P01375); experiment: BSK_LPS_TNFa: BioMAP Diversity Plus: LPS Assay for Tumour Necrosis Factor alpha (TNFa) Biomarker Activity (AID 2283085); details: primary human HUVEC with PBMC; actives raise or lower the signal
Outline: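 Read-out is ELISA of TNFa in primary human endothelial cell–PBMC co-cultures at 24 h after compound. Activity in either direction was fitted against DMSO.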

[6] = read-out: Vascular cell adhesion molecule 1 (VCAM1), VCAM1 (gene 7412); experiment: BSK_LPS_VCAM1: BioMAP Diversity Plus: LPS Assay for Vascular cell adhesion molecule 1 (VCAM1) Biomarker Activity (AID 2283086); details: primary human HUVEC with PBMC; actives raise or lower the signal
Outline: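 HUVEC + PBMC co-culture, LPS system; compound 24 h; VCAM-1 by ELISA; bidirectional fit vs DMSO control; parallel SRB (0.1%, TCA-fixed, 560 nm) for cytotoxicity.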

[7] = read-out: CD38, CD38 (gene 952); experiment: BSK_SAg_CD38: BioMAP Diversity Plus: SAg Assay for CD38 Biomarker Activity (AID 2283087); details: primary human HUVEC with PBMC; actives raise or lower the signal
Outline: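 Human HUVEC plus PBMC co-culture stimulated with superantigen; CD38 measured by ELISA 24 h after chemical dosing. Fluorescence read-out, bidirectional fit against DMSO; cytotoxicity tracked in parallel by SRB and Alamar Blue.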

[8] = read-out: CD40, CD40 (gene 958); experiment: BSK_SAg_CD40: BioMAP Diversity Plus: SAg Assay for CD40 Biomarker Activity (AID 2283088); details: primary human HUVEC with PBMC; actives raise or lower the signal
Outline: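 Endpoint derived by fitting increases or decreases versus DMSO controls. CD40 is detected by fluorescence ELISA in a human vascular co-culture of endothelium and PBMC at 24 h.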

[9] = read-out: CD69, CD69 (gene 969); experiment: BSK_SAg_CD69: BioMAP Diversity Plus: SAg Assay for CD69 Biomarker Activity (AID 2283089); details: primary human HUVEC with PBMC; actives raise or lower the signal;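 as to AC50: cell surface CD69 protein quantified by ELISA with fluorescence detection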
Outline: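 ELISA, fluorescence read-out: CD69 on human umbilical vein endothelial cell + PBMC co-culture, 24 h post-dosing. Gain or loss of signal fitted bidirectionally against DMSO baseline.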

[10] = read-out: Monocyte Chemoattractant Protein-1 (MCP1), CCL2 (gene 6347); experiment: BSK_SAg_MCP1: BioMAP Diversity Plus: SAg Assay for Monocyte Chemoattractant Protein-1 (MCP1) Biomarker Activity (AID 2283090); details: primary human HUVEC with PBMC; actives raise or lower the signal
Outline: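 MCP-1 levels in the endothelial–PBMC SAg co-culture were quantified by ELISA at 24 h post-dosing; both increases and decreases versus DMSO scored. Cytotoxicity monitored by SRB total protein in parallel cultures.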

[11] = read-out: Monokine induced gamma interferon (MIG), CXCL9 (gene 4283); experiment: BSK_SAg_MIG: BioMAP Diversity Plus: SAg Assay for Monokine induced gamma interferon (MIG) Biomarker Activity (AID 2283092); details: primary human HUVEC with PBMC; actives raise or lower the signal
Outline: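 ELISA readout of MIG/CXCL9; primary human umbilical vein endothelial cells co-cultured with peripheral blood mononuclear cells; 24 h post-dose; gain/loss fit vs DMSO baseline.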

[12] = BSK_SAg_PBMCCytotoxicity: PBMC Cytotoxicity Assessment in the BioMAP Diversity Plus: SAg Assay (AID 2283093); details: primary human HUVEC with PBMC;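 also: PBMC viability measured as Alamar Blue reduction fluorescence at 546/580 nm; fitted both ways against DMSO so a hit may be loss or gain of signal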
Outline: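 Human umbilical vein endothelial cells co-cultured with PBMC; PBMC (75,000/well) pre-treated with compound 1 h, then activated with SEB and TSST-1 (20 ng/mL final each) for 90 h. Alamar Blue added 6 h, fluorescence 546/580 nm; bidirectional fit versus DMSO.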

[13] = read-out: Interleukin-8 (IL8), CXCL8 (gene 3576); experiment: BSK_SAg_IL8: BioMAP Diversity Plus: SAg Assay for Interleukin-8 (IL8) Biomarker Activity (AID 2283094); details: primary human HUVEC with PBMC; actives raise or lower the signal
Outline: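 ELISA read-out of IL-8 in a primary human vascular co-culture (umbilical vein endothelium plus PBMC), taken 24 h after compound addition. Values derive from bidirectional fits against DMSO negative controls.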

[14] = BSK_SAg_SRB: Viability Assessment in the BioMAP Diversity Plus: SAg Assay (AID 2283096); details: primary human HUVEC with PBMC;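 also: cells read one day after compound addition; hits may be either gain or loss of signal compared with DMSO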
Outline: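 Endothelial/PBMC primary human co-culture; compound 24 h; fix 10% TCA, stain 0.1% SRB, A560; protein content as cytotoxicity proxy; bidirectional curve fit, DMSO = baseline.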

[15] = read-out: E-selectin (Homo sapiens) (UniProt P16581); experiment: BSK_SAg_Eselectin: BioMAP Diversity Plus: SAg Assay for Eselectin Biomarker Activity (AID 2283091); details: primary human HUVEC with PBMC; actives raise or lower the signal
Outline: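 Endpoint values derive from bidirectional fitting relative to DMSO, using ELISA-measured E-selectin in a human vascular co-culture (umbilical vein endothelium plus PBMC) sampled 24 h after dosing.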

[16] = BSK_SAg_Proliferation: Cell Proliferation Assessment in the BioMAP Diversity Plus: SAg Assay (AID 2283095); details: primary human HUVEC with PBMC;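 also: relative cell number as total protein by SRB absorbance in sub-confluent culture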
Outline: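 Cells (endothelium plus PBMC, human primary) were dosed with chemical, cultured 96 h, fixed in 10% TCA and stained with 0.1% SRB. Absorbance at 560 nm gave relative protein, fitted bidirectionally relative to DMSO.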

Measured: AC50

Sequence of Tumor necrosis factor (Homo sapiens) (P01375 whole entry, looked up): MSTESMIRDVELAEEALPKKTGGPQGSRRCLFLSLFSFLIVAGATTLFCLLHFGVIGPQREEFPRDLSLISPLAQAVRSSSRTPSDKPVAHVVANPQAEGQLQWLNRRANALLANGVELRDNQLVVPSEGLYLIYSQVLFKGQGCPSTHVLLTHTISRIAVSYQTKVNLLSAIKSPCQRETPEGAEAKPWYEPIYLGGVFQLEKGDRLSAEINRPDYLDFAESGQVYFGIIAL
Sequence of E-selectin (Homo sapiens) (P16581 whole entry, looked up): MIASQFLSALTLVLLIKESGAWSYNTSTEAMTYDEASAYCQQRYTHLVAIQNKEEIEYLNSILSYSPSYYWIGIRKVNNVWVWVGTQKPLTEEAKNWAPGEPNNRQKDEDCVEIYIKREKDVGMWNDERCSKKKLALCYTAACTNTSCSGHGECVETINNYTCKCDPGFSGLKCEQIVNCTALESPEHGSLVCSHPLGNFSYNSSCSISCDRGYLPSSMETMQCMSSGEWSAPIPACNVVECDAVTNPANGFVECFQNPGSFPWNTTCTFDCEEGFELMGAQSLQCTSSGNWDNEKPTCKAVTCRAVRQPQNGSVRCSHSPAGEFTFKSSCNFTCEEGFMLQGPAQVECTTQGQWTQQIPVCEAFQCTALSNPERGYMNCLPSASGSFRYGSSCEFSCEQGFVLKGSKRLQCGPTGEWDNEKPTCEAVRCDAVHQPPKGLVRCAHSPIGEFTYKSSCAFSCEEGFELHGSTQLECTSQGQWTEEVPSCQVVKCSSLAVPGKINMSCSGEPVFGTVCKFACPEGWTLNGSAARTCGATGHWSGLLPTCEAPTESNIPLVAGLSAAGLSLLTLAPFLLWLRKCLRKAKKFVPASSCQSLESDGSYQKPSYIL

CCCCCCCCCCCCCCCCO
not listed: [15] | [16]
inactive: all other assays above

Cc1ccc(-c2cc(C(F)(F)F)nn2-c2ccc(S(N)(=O)=O)cc2)cc1
active: [2] 0.288 µM | [3] 29.7 µM | [4] 30.7 µM | [5] 30.9 µM | [6] 31.7 µM | [7] 30.2 µM | [8] 27.3 µM | [9] 26.9 µM | [10] 30.5 µM | [15] 29.4 µM | [11] 34.6 µM | [13] 23.9 µM | [16] 23 µM | [14] 27.8 µM

CS(=O)(=O)c1ccc([C@@H](C[C@H]2CCC(=O)C2)C(=O)Nc2cnccn2)cc1Cl
not listed: [15] | [16]
inactive: all other assays above

O=C(O)c1[nH]n(-c2ccc(S(=O)(=O)O)cc2)c(=O)c1N=Nc1ccc(S(=O)(=O)O)cc1
not listed: [15] | [16]
inactive: all other assays above

O=C1NC(=O)C(c2ccccc2)(c2ccccc2)N1
not listed: [15] | [16]
inactive: all other assays above

CC(=O)[C@@]1(O)CC[C@H]2[C@@H]3CCC4=CC(=O)CC[C@]4(C)[C@H]3CC[C@@]21C
not listed: [15] | [16]
inactive: all other assays above
